Test results taken from ChEMBL document CHEMBL3988442, “University of Dundee, Small-Polar-MMV Screening Library” (2021).
In all, about 48,000 compounds went through this assay and about 13,000 (27%) showed an effect of 50% or more. This is one part of the list.

Test system: Wolbachia pipientis
Assay: Anti-Wolbachia Cell-Based Screen
Type: functional
Parameters: scale not given: in the data most compounds retested in dose-response had high values
Conditions: 5 µM

| Structure (SMILES) | Percent Effect |
| --- | --- |
| CN(CCN1CCN(c2ccccc2)CC1)C(=O)Nc1ccccn1 | -17.55% |
| N#CCSCC(=O)NCC1CCCCC1 | 102.7% |
| Cc1cccc(C(=O)NC2CCN(c3cnn(C)c3)C2=O)c1C (centres undefined) | 3.687% |
| Cc1cc(NC(=O)N(CCC#N)CCCN(C)C)ccc1F | -0.7911% |
| CC(C)NC(=O)[C@]12COC[C@H]1CN(Cc1cnn(C)c1)C2 | 82.27% |
| CNC(=O)c1cc2c(nc1NCC(C)C)CCN(S(=O)(=O)N(C)C)CC2 | -14.23% |
| Cc1ccc2[nH]c(CO[C@H]3CN(C(=O)C4CC4)C[C@H]3F)nc2c1 | -10.96% |
| CCN(Cc1ccc2c(c1)OCO2)S(=O)(=O)N(C)C(C)C | 112.9% |
| CSCC(C)(O)CNc1ccccn1 (centres undefined) | -2.267% |
| O=C(c1ccc(=O)[nH]n1)N1CC(c2nc(Cc3ccccc3)no2)C1 | -16.23% |
| COc1cc(CNCc2ccco2)ccc1OCCO.Cl | -24.56% |
| CC(NCc1ccc(OCC(N)=O)cc1)c1ccc(Cl)c(Cl)c1.Cl (centres undefined) | 11.22% |
| CC(=O)N1CCC(N[C@@H]2CC[C@@H]2NS(=O)(=O)c2cccnc2)CC1 | -3.734% |
| Cc1ccccc1C(=O)CN1C(=O)c2ccccc2CS1(=O)=O | -19.77% |
| Cc1cnn(CC(=O)N2CCCN(Cc3cnn(C(C)C)c3)CC2)c1 | 117.3% |
| O=C(Nc1cccs1)N(CCO)CCOCC(F)(F)F | 5.099% |
| CCS(=O)(=O)N1CCC2(CCN(C(=O)c3cccs3)CC2)CC1 | 97.57% |
| O=C(NCCC1CCCO1)c1ccccc1N1CCOCC1 (centres undefined) | -10.37% |
| CCS(=O)(=O)NCCCNC(=O)N(C)C(C)c1ccccn1 (centres undefined) | -6.07% |
| O=C(O)C(F)(F)F.O=C(c1ccco1)N1CCC2(CCCN(c3ncccn3)C2)C1 (centres undefined) | 85.77% |
| Cc1ccc(CN2CC[C@H]3OCC[C@@]3(C(=O)N3CCCO3)C2)o1.O=C(O)C(F)(F)F | 102.1% |
| CC(C)c1ncc(CN2C[C@@H](CN3CCC(CO)CC3)[C@@H](CO)C2)cn1 | 1.413% |
| O=C(CNCC1CCCN1c1cccnn1)NCCc1cccs1 (centres undefined) | 4.052% |

| Structure (SMILES) | Percent Effect |
| --- | --- |
| Cc1nc(NC(C)C)nc2c1CN(Cc1cccs1)CC2 | 0.7721% |
| COc1cccc(-c2n[nH]cc2C(=O)NC(C)CC(=O)O)c1 (centres undefined) | -19.78% |
| O=C(CCn1ccc(=O)[nH]c1=O)N1CCC(OCc2cccnc2)CC1 | 17.72% |
| CC(Cc1cncs1)Nc1ncnc2cccc(F)c12 (centres undefined) | -13.2% |
| COc1ccc(CN2CCCCCC2c2cccs2)c(O)c1 (centres undefined) | 114.4% |
| COc1cc(CNc2cnn(C)c2)cc2c1OCCO2 | -0.1017% |
| CCc1nc(CN(C(C)=O)C2CCN(CCc3cnn(C)c3)C2)no1 (centres undefined) | -3.276% |
| CC1(C)Cc2nc(C(C)(C)C)ncc2C(NC(=O)Cc2nnn[nH]2)C1 (centres undefined) | 84.56% |
| CCc1nc(C(=O)NCc2ccc(N3CCNC(=O)C3)c(F)c2)c[nH]1 | -14.99% |
| Cn1c2ncccc2c(=O)n1CC(=O)NCCC1=CCCCC1 | 106.1% |
| COc1cc(CNC(=O)C2CC(=O)N(C(C)C)C2)ccn1 (centres undefined) | -0.8085% |
| CC(C)c1nnc2n1CCN(CCC(=O)Nc1sccc1C#N)C2 | 103.7% |
| CC(C)c1ccc(C(CN)N2CCc3sccc3C2)cc1 (centres undefined) | 134.3% |
| CN1CCC2(COCCN(Cc3ccc4c(c3)OCO4)C2)C1.O=C(O)C(F)(F)F.O=C(O)C(F)(F)F (centres undefined) | -6.126% |
| COC(=O)CNC(=O)C(C(C)C)n1cnc2cc(F)c(F)cc21 (centres undefined) | -6.926% |
| COc1ccc(NC(=O)c2ccc(-n3ncc(C#N)c3N)cc2)cn1 | -17.39% |
| CC(C)c1nc(C2CCCN(C(=O)CCc3cscn3)C2)no1 (centres undefined) | 114.7% |
| Cc1ccsc1C(=O)Nc1cnn(CC(=O)NC2CCCC2)c1 | 2.464% |
| O=C(c1ccccn1)N1C[C@@H]2CC[C@H](C1)N(C(=O)CCc1ccsc1)C2 | -35.6% |
| Cn1ccc(C2CCCCN2C(=O)c2cccc(-n3cccn3)c2)n1 (centres undefined) | -0.8494% |
| CN(C)C(=O)COC1COC2(CCN(CC3CCOCC3)CC2)C1.O=C(O)C(F)(F)F (centres undefined) | 121.3% |
| C[C@@H]1CN(CCOCc2ccccc2)CC[C@@]1(O)C1CCC1 | -4.959% |
| CC(C)c1nnc2ccc(N3CCC(C(=O)Nc4nccs4)CC3)nn12 | 11.38% |

| Structure (SMILES) | Percent Effect |
| --- | --- |
| CN(Cc1ccc2c(c1)OCO2)Cc1nc(-c2ccco2)no1 | 2.905% |
| CC(=O)N1CCOC[C@H](Oc2ccc(C(F)(F)F)cc2)C1 | -13.29% |
| COCCN1CCC(C(=O)N(C)Cc2c[nH]c3ccc(C)cc23)C1 (centres undefined) | -13.06% |
| COc1cc(N2CCC3(CC2)CN(S(C)(=O)=O)c2ccccc23)ncn1 | 110.7% |
| CCN(CC)CCNC(=O)c1ccc(-n2ccc3ccccc32)s1 | 94.19% |
| CCNC(=O)CCC(=O)Nc1ccc2nn(C(C)C)cc2c1 | 9.58% |
| COc1c(C2CCCN2Cc2cn3ccsc3n2)c(C)nn1C (centres undefined) | 3.624% |
| CCCc1noc(CN2CCN(CCC(C)C)CC2)n1 | 7.482% |
| CC(C)CC1SCC(=O)Nc2c1cnn2C(C)C (centres undefined) | 1.479% |
| O=C(c1ccnnc1)N1CCC2(CCN(c3ccsc3)C2=O)C1 (centres undefined) | 3.217% |
| CN(C)C(=O)N1C[C@@H]2CC[C@H](C1)N(C/C=C/c1ccc(F)cc1)C2 | 7.662% |
| Cc1nnc(C(C)Nc2cccc(COCCc3ccccc3)c2)o1 (centres undefined) | -2.129% |
| COc1ccccc1S(=O)(=O)N1CCN(C)[C@@H]2CS(=O)(=O)C[C@@H]21 | -4.767% |
| O=C(NCC(F)(F)F)C1CN(C(=O)c2cnccn2)C1 | -11.97% |
| CN1CCCC2(CCN(c3cccc(C(F)(F)F)n3)C2)C1=O (centres undefined) | -13.28% |
| CC(NC(=O)c1ccoc1)C(=O)N(C)Cc1ccc(O)cc1 (centres undefined) | -3.093% |
| O=C(c1cccc2c1OCO2)N1CCCCC1Cn1cccn1 (centres undefined) | -4.366% |
| CN1CCN(C(=O)[C@H]2CC[C@@H]3[C@@H](CCN3Cc3ccsc3)O2)CC1.O=C(O)C(F)(F)F.O=C(O)C(F)(F)F | -13.28% |
| Cc1occc1C(=O)N1CCC2(CCN(Cc3cccs3)C2)CC1.O=C(O)C(F)(F)F | -0.4808% |
| COC(=O)N1CCCN(C(=O)NCc2ccc(Cl)s2)CC1 | 11.92% |
| Cn1ccnc1CN1CCCN(C(=O)c2ccc3cc[nH]c3c2)CC1 | 138.1% |
| COc1c(CNC2CCOc3ccccc32)c(C)nn1C (centres undefined) | -8.703% |
| Cc1cc2nc(CO[C@H]3CN(C4CCCCC4)C[C@H]3F)[nH]c2cc1C | 9.281% |
